# VDR inhibitor: Inhibitors of the vitamin D receptor (VDR): qHTS; hit rate 0.93% among 400,000; AID 504847, 2011; Vitamin D3 receptor (Homo sapiens), P11473; Potency, µM, for the others: max response, negative = inhibition, usual class: inhibitors; VDR-SRC2-3 peptide fluorescence polarization, 2 h; also: % is scaled to controls: 0 for no effect and ±100 for the full control effect
#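 Measured by FP: displacement of SRC2-3 coactivator peptide from VDR by library compounds, following a two-hour ambient incubation.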
# GCN5L2 inh: qHTS Assay for Inhibitors of GCN5L2. GCN5L2 HAT assay, ThioGlo1 CoA-SH fluorescence. hit rate 0.21% among 390,000. Histone acetyltransferase KAT2A (Homo sapiens), Q92830. Potency, µM (doses to about 58.9 µM), inactives show at the highest dose activity change, negative = inhibition, hits mostly inhibitors. AID 504327, 2011; also: % is scaled to controls: 0 for no effect and ±100 for the full control effect
#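 ThioGlo1-coupled HAT assay: 20nM GCN5L2, 70uM acetyl-CoA, 75uM H3(1-25) peptide, pH 7.5. Fluorescence read at 340/540nm at start and after 20 min at room temperature.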
# GLS inhibitor: qHTS for Inhibitors of Glutaminase (GLS); Potency, µM (titrated, usually from 45.5 µM), for the others: at the highest dose activity change, negative = inhibition, actives largely listed as inhibitors; GLS enzymatic activity, qHTS titration; hit rate 0.21% among 410,000; AID 624170, 2012; also: % is scaled to controls: 0 for no effect and ±100 for the full control effect
# Target sequence (O94925 whole entry, looked up): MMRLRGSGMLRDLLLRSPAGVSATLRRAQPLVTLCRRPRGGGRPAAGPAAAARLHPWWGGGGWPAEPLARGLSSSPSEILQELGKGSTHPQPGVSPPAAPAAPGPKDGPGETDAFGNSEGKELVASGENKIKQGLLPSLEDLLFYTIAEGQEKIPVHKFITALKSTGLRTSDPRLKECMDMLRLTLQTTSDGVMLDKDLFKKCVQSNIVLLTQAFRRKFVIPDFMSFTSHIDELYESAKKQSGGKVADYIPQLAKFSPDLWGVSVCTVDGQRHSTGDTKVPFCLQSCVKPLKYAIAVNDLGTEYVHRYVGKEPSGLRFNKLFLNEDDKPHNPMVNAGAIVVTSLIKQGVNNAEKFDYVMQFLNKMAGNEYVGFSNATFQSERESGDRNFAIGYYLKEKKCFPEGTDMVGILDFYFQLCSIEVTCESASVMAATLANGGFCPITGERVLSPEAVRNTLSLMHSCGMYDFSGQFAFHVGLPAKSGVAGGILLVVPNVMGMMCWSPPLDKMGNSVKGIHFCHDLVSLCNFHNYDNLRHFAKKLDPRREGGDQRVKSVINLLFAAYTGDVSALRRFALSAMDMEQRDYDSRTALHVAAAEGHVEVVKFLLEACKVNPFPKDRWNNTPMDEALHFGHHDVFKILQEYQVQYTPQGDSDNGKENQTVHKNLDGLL
#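 Two-point fluorescence kinetic (t0, 30 min RT) for hKGA; glutamate detected via glutamate oxidase–HRP–Amplex Red. Substrate: 1 mM L-glutamine solution; buffer 45 mM KH2PO4, pH 8.2.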
# PKM2 act: qHTS Assay for Activators of Human Muscle isoform 2 Pyruvate Kinase; purified PKM2, Kinase-Glo ATP luminescence, activation; response scale: 0% is enzyme alone, no compound; Potency, µM (top dose mostly 57.5 µM), inactives show at the highest dose activation, usual class: activators; hit rate 0.34% among 260,000; Pyruvate kinase PKM (Homo sapiens), P14618; AID 1631, 2009; also: % is scaled to controls: 0 for no effect and ±100 for the full control effect; nearly all actives have a fitted effect of over 55% in size
#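 ATP formation by purified human PK-M2, quantified via coupled luciferase luminescence after 1 h at room temperature with 0.1 mM ADP and 0.5 mM PEP final.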
# PLK1 PBD inh: qHTS for Inhibitors of PLK1-PDB (polo-like kinase 1 - polo-box domain): Primary Screen. Serine/threonine-protein kinase PLK1 (Homo sapiens), P53350. Plk1 PBD binding of FITC phosphopeptide, fluorescence polarization. Potency, µM, inactives show max response, negative = inhibition, most hits filed as inhibitors. AID 720504, 2013. hit rate 2.8% among 360,000; also: series mostly up to about 57 µM; % is scaled to controls: 0 for no effect and ±100 for the full control effect; nearly all actives have a fitted effect of over 65% in size
# Mito fusion yeast: qHTS Assay for Small Molecule Inhibitors of Mitochondrial Division or Activators of Mitochondrial Fusion | Potency, µM (titrated, usually from 46.1 µM), without a hit: at the highest dose growth rescue (activation), actives largely listed as activators | hit rate 0.23% among 320,000 | AID 485298, 2010 | S. cerevisiae fusion-defective mutant growth rescue, CellTiterGlo 48 h; also: % of control where 0% means no effect; nearly all actives have a fitted effect of over 45% in size
#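 Temperature-sensitive fusion-defective S. cerevisiae (e.g. fzo1-1, mgm1-5) were grown with compound in YPEG medium (3% ethanol, 3% glycerol) for 48 hours at 37C. Growth rescue was measured as viability by CellTiterGlo luminescence after 10 minutes at ambient.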
# * marks the source's active call; other numbers are inactive results; ? = inconclusive; · = no result given; ! = not active in a repeat; [ ] = dose if it differs, or a comment. Compounds with a hit are over-represented: about 3.4% of the library has one in this group of screens. Calls follow the shape of the dose curve; as a rule, active = well fitted curve in the direction sought with a large enough effect; inconclusive = small, poorly fitted or top-dose-only effect, or another doubt; inactive = no such curve, though single readings can be large; an effect the other way counts as inactive or inconclusive. Potency is read from the fitted curve at half-maximal effect.
SMILES,VDR inhibitor,GCN5L2 inh,GLS inhibitor,PKM2 act,PLK1 PBD inh,Mito fusion yeast
CC(C(=O)NC1CCCC1)N(C(=O)Cn1nnc(-c2ccc(F)cc2)n1)c1ccccc1F (stereo not given),-2.7%,-7.7%,-0.6%,·,-9.2%,7.08µM*
CCCn1c(-c2ccc(F)cc2)nc2c(NCCCCN3CCCC3)nc(C)nc21,·,·,·,0.2%,·,·
Cc1ccn2c(NCc3ccccc3)c(-c3cccs3)nc2c1,1.5%,-20.2%,8.5%,-3.5%,-7.3%,-13.8%
CC(C)COc1ccc(C(=O)CCN2CCCCC2)cc1,?,-1.2%,5.2%,6.1%,21.2µM*,-18.4%
CCOC(=O)c1c(C)c(C(=O)NCc2ccco2)c(C)n1Cc1ccccc1,?,4.7%,-14.6%,-1.0%,26.7µM*,-4.6%
CC(Nc1ccc(Br)cn1)c1cc(Cl)ccc1O (stereo not given),-9.4%,2.6%,63.2%,2.0%,26.7µM*,?
Oc1ccccc1Nc1ccccn1,-4.9%,-4.7%,12.6µM*,-3.9%,5.7%,-3.8%
O=C(Nc1nccs1)C(Br)C(Br)c1ccccc1 (stereo not given),28.2µM*,-16.3%,-15.0%,·,0.947µM*,-12.3%
Cc1ccc(C(=O)C(C(=O)/C=C/c2ccccc2)=C2SCCCS2)cc1,-15.2%,-13.7%,?,-10.5%,3.36µM*,18.3%
COC(=O)[C@@]1(Cc2ccccc2)[C@H]2c3cc(C(=O)N(C)C)n(Cc4ccccn4)c3C[C@H]2CN1C(=O)c1ccccc1,·,·,·,0.0%,·,·
OC(CN1CCC(Cc2ccc(F)cc2)CC1)c1ccc(Cl)cc1 (stereo not given),1.2%,-3.2%,1.3%,5.0%,·,2.91µM*
Cc1c(N)c(C(C)(C)C)cc(C(C)(C)C)c1[N+](=O)[O-],-4.5%,-4.7%,0.2%,-1.0%,-3.8%,1.7%
CC(=O)c1c(C)[nH]c(C(=O)OCc2cccc(C)c2)c1C,-12.7%,-5.5%,4.8%,2.3%,-6.6%,35.5µM*
O=C(O)COc1ccc(-c2nccc(-c3ccccn3)n2)cc1,-29.4%,-2.7%,0.0%,-7.7%,18.9µM*,7.5%
CN(C)c1ccc(-c2cncnc2N(C)Cc2ccco2)cc1,?,-10.9%,·,·,·,·
CCC(C)(C)NC(=O)c1cccc(NC(=O)C(C)C)c1,-6.1%,3.6%,2.3%,0.8%,21.2µM*,-1.9%
COc1ccc(CN2CCN(c3nc4ccccc4s3)CC2)cc1,-4.9%,-2.2%,3.2%,·,-3.8%,2.0%
CC1(C)CCC(C)(C)c2cc(C(=O)Nc3ccc(C(=O)O)cc3)ccc21,79.4µM*!,?,·,·,·,·
C=CCOC(=O)C(=O)/C=C/c1coc2ccccc2c1=O,14.1µM*,-0.9%,-9.7%,-3.8%,?,2.5%
O=C1NC[C@H](CCCCN2C[C@H](Cc3ccc(O)cc3)N(CCc3ccccc3)C(=O)C2=O)N(CCC2CCCCC2)C1=O,·,·,-1.1%,·,-0.3%,·
O=C(c1ccc(Cl)c(S(=O)(=O)N2CCCC2)c1)N1CCN(c2ccccc2)CC1,31.6µM*,-7.5%,?,9.9%,13.4µM*,8.3%
O=S1(=O)C2CC3CCC2(CN1Cc1cccc(F)c1)O3 (stereo not given),0.4%,·,·,·,·,·
CCc1ccccc1NC(=O)CNC(=O)CCc1nc2sc3c(c2c(=O)[nH]1)CCCC3,-0.7%,-27.7%,1.3%,·,-19.9%,-2.3%
CC1C(=O)OC2C1CCC1(C)CCC(=O)C(C)C21 (stereo not given),-1.4%,-4.0%,-2.7%,·,29.9µM*,11.8%
COc1ccc(NC(=O)N2CCN(C(=O)Nc3ccc(OC)cc3)CC2)cc1,9.9%,-3.1%,0.5%,-9.9%,-10.7%,-1.1%
SMILES,VDR inhibitor,GCN5L2 inh,GLS inhibitor,PKM2 act,PLK1 PBD inh,Mito fusion yeast
Brc1ccc2c(c1)c1cc(Br)ccc1n2CC1CO1 (stereo not given),12.3%,·,·,·,·,·
CC1(C)S[C@@H]2[C@H](NC(=O)[C@H](N)c3ccccc3)C(=O)N2[C@@H]1C(=O)OCOC(=O)[C@@H]1N2C(=O)C[C@@H]2S(O)(O)C1(C)C,·,·,4.4%,·,·,·
CN(/N=C/c1cccs1)c1cc(=O)n(C)c(=O)[nH]1,-5.8%,-11.3%,-6.6%,18.0%,-0.5%,-2.7%
CCCCOCCCNC(=O)C[C@@H]1C[C@@]2(C(=O)OCC)CCC=C2N(CCC2=CCCCC2)C1=O,·,·,-25.5%,·,-21.5%,·
Cc1cc2oc(=O)c(CC(=O)O)c(C)c2c2occ(C(C)(C)C)c12,-20.5%,-11.6%,-16.5%,·,29.9µM*,15.5%
C[C@@H]1CN([C@@H](C)CO)C(=O)CCCn2nncc2CO[C@@H]1CN(C)S(=O)(=O)c1cn(C)cn1,·,·,-2.4%,·,-21.0%,·
Cc1ccc(C)c(N(CC(N)=O)S(C)(=O)=O)c1,?,-20.4%,14.3%,-0.6%,26.7µM*,-0.5%
COc1ccccc1CNS(=O)(=O)N(C)C,7.0%,3.7%,0.3%,-6.4%,21.2µM*,5.6%
CCOC(=O)c1c(S(=O)(=O)N2CCC(C(=O)Nc3ccc(C)cn3)CC2)c(C)n(C)c1C,1.5%,-1.6%,-2.6%,·,·,·
N#C/C(=N\Nc1ccccc1)C(N)=S,-6.1%,?,11.2µM*,-3.9%,-18.7%,-21.0%
O=C(O)c1cccc(-n2cc(-c3cccc(C(F)(F)F)c3)cn2)c1,1.8%,-4.1%,-0.2%,·,-16.4%,15.8µM*
Cn1nc(Oc2ncc(C(F)(F)F)cc2Cl)cc1C(F)(F)F,-26.4%,-5.5%,8.2%,-0.9%,26.7µM*,4.1%
CCN(CC)c1ccc(N=Cc2cc(Br)ccc2O)cc1,?,-4.9%,6.5%,-1.1%,-4.9%,-3.8%
Cc1[nH]c(C)c2c(=O)n(Cc3ccccc3Cl)ncc12,-5.0%,·,-29.0%,·,-8.5%,·
O=C(O)c1cccc(NC2=C(Cl)C(=O)c3ccccc3C2=O)c1,?,-5.8%,9.5%,-15.4%,16.8µM*,-3.3%
COc1ccc(N(CC(=O)NC2CC3CCC2C3)S(=O)(=O)c2ccc(C)cc2)cc1Cl (stereo not given),·,·,-7.1%,·,0.9%,·
Cn1c2ccccc2c2cc(/C=N/NC(=O)c3cc(O)cc(O)c3)ccc21,-1.7%,-16.8%,15.8µM*,3.0%,-23.8%,-1.9%
COc1ccc(NC(=O)CN2C(=O)/C(=C3\SC(=S)N(CCC(=O)O)C3=O)c3ccccc32)cc1,-12.6%,-8.7%,-17.6%,3.7%,10.6µM*,0.4%
